Test results published in ChEMBL document CHEMBL3988442, “University of Dundee, Small-Polar-MMV Screening Library” (2021).
For some of these results: Results with a measured potency or affinity are listed apart.

Tests used:
Design in all cases: scale not given: direction of the effect not stated beside the values
[1] = molecular target: Protein translocase subunit SecA (Escherichia coli (strain K12)) (UniProt P10408); assay: Assay to Identify E. coli SecA ATPase Inhibitors; type: functional; details: 30 µM
Sequence of Protein translocase subunit SecA (Escherichia coli (strain K12)) (P10408 whole entry): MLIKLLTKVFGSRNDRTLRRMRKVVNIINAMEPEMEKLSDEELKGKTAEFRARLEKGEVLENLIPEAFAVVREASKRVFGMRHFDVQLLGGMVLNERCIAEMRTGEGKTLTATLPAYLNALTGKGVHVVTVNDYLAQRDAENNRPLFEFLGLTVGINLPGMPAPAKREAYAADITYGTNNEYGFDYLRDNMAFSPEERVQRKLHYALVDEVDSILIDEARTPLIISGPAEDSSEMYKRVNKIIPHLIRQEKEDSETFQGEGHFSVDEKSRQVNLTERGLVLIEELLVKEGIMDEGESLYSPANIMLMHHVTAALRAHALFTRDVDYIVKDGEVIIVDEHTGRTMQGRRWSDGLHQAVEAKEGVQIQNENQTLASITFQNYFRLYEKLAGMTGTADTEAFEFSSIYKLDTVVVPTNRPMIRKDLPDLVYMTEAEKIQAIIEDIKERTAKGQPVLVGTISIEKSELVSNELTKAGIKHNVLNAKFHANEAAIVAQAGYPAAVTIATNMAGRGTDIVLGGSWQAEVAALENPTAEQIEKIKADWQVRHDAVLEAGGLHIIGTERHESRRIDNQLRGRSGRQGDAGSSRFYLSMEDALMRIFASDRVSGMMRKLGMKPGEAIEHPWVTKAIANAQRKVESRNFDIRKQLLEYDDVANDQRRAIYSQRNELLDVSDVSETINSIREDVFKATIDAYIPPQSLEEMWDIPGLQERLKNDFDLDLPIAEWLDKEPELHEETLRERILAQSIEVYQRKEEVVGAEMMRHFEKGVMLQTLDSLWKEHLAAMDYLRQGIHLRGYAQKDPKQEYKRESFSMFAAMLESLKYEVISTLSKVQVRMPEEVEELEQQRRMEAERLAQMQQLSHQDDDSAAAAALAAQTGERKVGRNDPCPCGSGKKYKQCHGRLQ

[2] = molecular target: T1, Ubiquitin-activating enzyme e1, putative (Leishmania donovani (strain BPK282A1)) (UniProt E9BSI1); assay: Leishmania donovani Ubiquitin Activating Enzyme (LdE1); type: functional; details: 30 µM
T1 sequence (whole entry): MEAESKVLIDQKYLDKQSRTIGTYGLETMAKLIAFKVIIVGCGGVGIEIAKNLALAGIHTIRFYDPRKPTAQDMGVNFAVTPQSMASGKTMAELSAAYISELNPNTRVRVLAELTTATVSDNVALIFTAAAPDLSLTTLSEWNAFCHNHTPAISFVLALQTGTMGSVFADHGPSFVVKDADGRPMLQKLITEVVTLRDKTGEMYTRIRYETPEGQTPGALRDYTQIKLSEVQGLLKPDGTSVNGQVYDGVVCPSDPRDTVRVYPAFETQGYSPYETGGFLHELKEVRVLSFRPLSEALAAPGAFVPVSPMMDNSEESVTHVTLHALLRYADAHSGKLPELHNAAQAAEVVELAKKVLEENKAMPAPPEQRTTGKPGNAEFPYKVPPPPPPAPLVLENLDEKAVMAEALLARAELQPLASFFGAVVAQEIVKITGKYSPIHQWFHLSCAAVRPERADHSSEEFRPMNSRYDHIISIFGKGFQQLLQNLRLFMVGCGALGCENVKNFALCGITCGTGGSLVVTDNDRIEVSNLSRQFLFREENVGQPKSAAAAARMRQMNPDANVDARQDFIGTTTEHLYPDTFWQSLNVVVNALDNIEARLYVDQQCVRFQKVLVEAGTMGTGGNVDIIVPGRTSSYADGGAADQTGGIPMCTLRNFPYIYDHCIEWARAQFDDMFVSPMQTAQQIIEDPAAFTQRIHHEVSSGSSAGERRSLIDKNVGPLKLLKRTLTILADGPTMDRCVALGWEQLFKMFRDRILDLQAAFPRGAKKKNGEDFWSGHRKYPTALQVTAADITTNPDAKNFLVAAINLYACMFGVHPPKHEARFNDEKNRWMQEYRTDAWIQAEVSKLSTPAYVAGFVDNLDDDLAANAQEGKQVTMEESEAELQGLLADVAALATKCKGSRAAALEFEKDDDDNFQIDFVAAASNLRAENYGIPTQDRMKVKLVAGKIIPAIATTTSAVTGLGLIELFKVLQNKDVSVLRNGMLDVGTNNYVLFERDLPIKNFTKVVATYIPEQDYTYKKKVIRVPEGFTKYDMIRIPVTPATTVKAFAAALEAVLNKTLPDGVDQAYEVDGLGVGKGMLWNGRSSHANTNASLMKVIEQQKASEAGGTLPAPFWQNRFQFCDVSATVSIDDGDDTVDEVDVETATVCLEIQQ

[3] = molecular target: AMP-activated protein kinase, AMPK (Homo sapiens) (UniProt P54646+O43741+P54619+Q9UGJ0+Q9Y478+Q13131+Q9UGI9); assay: AMP-dependent Kinase enzyme assay. An in vitro enzyme assay that detects ADP turnover that is directly proportional to AMPK activity. This uses naive AMPK that is activated during the assay with MK-8722; type: functional; details: 30 µM
[4] = molecular target: Sialic acid-binding Ig-like lectin 9 (Homo sapiens) (UniProt Q9Y336); assay: Hs-Siglec9 ALPHAscreen SOP 20170721; details: 10 µM
Sequence of Sialic acid-binding Ig-like lectin 9 (Homo sapiens) (Q9Y336 whole entry): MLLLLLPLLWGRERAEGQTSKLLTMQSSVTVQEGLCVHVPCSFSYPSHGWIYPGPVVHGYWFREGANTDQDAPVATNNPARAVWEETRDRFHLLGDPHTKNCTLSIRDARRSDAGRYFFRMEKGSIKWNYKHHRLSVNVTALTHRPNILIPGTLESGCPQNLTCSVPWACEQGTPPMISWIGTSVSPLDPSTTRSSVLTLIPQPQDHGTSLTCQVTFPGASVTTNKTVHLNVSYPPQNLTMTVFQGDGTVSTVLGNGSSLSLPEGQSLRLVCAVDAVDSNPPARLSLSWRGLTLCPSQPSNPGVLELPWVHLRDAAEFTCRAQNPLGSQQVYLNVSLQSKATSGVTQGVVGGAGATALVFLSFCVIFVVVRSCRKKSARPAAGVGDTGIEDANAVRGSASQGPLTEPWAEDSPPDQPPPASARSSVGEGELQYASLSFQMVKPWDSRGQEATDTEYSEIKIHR

[5] = system: Trypanosoma cruzi; assay: Trypanosoma cruzi phosphomannomutase and mannose-1-phosphate guanylyltransferase assay; type: functional; details: 10 µM
[6] = molecular target: T2, Arginase-2, mitochondrial (Homo sapiens) (UniProt P78540); assay: in vitro enzyme assay to detect the production of urea directly proportional to the activity of Arginase II; type: functional; details: 33.3 µM; note: in the data most compounds retested in dose-response had high values
T2 sequence (whole entry): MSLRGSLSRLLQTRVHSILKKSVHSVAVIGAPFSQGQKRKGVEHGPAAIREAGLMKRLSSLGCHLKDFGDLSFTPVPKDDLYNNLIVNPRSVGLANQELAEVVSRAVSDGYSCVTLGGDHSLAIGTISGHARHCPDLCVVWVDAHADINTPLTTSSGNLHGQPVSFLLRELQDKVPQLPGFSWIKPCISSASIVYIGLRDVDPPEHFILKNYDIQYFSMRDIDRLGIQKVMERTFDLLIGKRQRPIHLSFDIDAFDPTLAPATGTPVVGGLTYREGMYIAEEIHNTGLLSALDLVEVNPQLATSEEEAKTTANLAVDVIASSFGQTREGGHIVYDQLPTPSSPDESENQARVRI

[7] = molecular target: T3, Proteasome subunit beta (Trypanosoma cruzi) (UniProt O96673); assay: Trypanosoma cruzi proteasome chymotrypsin-like activity (TcProtChymo) assay.; note: in the data most compounds retested in dose-response had high values; type: functional; details: 9.37 µM
T3 sequence (whole entry): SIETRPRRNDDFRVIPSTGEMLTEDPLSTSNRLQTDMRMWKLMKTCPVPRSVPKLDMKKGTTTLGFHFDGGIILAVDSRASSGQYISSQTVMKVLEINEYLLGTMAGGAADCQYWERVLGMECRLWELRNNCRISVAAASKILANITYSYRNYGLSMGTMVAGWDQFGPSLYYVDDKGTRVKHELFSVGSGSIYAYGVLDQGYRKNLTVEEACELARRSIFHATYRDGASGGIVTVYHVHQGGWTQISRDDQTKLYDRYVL

[8] = species: Homo sapiens; assay: To identify inhibition of the IFN signalling (Jak-Stat) pathway via expression of an eGFP reporter gene under the control of an IFN-stimulated response element (ISRE) containing MxA promoter.; type: functional; details: 30 µM
[9] = molecular target: T4, Tyrosyl-tRNA synthetase, putative (Trypanosoma cruzi (strain CL Brener)) (UniProt Q4DSP6); assay: Trypanosoma cruzi tyrosyl tRNA synthetase (TcYRS) _High Tyrosine SOP; type: functional; details: 30 µM; note: in the data most compounds retested in dose-response had high values
T4 sequence (whole entry): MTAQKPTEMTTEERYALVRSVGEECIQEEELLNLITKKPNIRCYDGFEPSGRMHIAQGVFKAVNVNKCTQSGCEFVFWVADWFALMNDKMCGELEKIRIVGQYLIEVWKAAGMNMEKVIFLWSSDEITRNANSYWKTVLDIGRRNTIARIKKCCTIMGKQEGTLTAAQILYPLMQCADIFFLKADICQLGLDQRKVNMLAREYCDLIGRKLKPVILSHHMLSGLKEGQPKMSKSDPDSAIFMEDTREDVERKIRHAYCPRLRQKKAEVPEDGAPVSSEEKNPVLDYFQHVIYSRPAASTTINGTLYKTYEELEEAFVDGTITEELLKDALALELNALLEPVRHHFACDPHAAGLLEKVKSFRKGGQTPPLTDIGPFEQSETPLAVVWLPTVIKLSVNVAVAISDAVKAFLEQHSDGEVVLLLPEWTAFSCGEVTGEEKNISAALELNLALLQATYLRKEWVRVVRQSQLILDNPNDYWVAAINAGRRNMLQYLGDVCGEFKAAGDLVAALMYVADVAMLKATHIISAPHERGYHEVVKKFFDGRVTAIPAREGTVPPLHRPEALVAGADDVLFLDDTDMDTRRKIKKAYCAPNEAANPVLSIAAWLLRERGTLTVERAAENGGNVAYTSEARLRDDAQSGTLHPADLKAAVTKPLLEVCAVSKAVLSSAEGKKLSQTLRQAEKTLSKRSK

[10] = molecular target: T4, Tyrosyl-tRNA synthetase, putative (Trypanosoma cruzi (strain CL Brener)); assay: Trypanosoma cruzi tyrosyl tRNA synthetase (TcYRS) SOP; type: functional; details: 30 µM
[11] = molecular target: Chromo domain-containing protein 1 (Saccharomyces cerevisiae (strain ATCC 204508 / S288c) (Baker's yeast)) (UniProt P32657); assay: ScCHD-1 Enzyme Inhibition Assay; type: functional; details: 30 µM; note: in the data most compounds retested in dose-response had high values
Sequence of Chromo domain-containing protein 1 (Saccharomyces cerevisiae (strain ATCC 204508 / S288c) (Baker's yeast)) (P32657 whole entry, the tested form may be a part): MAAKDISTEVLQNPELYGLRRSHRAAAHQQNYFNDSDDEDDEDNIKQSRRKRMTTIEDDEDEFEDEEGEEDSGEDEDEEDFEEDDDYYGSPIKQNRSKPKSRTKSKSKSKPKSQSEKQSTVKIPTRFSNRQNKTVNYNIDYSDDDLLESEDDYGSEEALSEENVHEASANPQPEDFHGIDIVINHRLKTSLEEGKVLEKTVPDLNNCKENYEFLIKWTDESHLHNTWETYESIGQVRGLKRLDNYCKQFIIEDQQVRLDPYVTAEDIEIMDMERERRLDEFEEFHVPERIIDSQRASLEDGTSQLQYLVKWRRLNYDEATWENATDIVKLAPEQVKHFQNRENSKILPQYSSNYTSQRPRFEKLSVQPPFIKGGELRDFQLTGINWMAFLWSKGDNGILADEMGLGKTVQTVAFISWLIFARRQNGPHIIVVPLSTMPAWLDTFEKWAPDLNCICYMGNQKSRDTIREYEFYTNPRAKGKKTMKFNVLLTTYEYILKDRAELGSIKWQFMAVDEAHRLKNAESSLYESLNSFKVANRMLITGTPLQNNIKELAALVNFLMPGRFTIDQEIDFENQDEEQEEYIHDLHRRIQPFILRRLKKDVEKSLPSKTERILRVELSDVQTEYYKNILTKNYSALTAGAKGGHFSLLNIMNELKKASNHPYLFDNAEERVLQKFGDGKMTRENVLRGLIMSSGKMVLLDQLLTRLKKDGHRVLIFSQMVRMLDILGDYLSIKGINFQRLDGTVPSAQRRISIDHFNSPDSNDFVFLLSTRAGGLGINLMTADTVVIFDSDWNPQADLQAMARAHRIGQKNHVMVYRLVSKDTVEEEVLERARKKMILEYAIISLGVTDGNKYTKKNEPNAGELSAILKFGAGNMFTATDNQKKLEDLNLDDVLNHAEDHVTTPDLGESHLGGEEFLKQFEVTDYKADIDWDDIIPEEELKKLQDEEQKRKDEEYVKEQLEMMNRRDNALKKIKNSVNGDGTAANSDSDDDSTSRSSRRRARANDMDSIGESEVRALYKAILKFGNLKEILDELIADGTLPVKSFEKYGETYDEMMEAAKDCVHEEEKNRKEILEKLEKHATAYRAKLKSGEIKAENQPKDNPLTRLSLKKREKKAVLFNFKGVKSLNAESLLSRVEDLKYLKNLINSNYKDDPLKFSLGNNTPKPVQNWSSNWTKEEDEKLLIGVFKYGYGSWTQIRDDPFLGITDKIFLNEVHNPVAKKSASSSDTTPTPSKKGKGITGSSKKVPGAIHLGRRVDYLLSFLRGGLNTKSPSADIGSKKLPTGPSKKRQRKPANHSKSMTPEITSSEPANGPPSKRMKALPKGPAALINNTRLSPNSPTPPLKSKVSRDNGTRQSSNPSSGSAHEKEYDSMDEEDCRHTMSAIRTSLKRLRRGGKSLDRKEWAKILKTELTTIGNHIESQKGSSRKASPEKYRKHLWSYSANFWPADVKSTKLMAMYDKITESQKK

Compound	Percent Effect [1] [%]	Percent Effect [2] [%]	Percent Effect [3] [%]	Percent Effect [4] [%]	Percent Effect [5] [%]	Percent Effect [6] [%]	Percent Effect [7] [%]	Percent Effect [8] [%]	Percent Effect [9] [%]	Percent Effect [10] [%]	Percent Effect [11] [%]
Cc1[nH]ccc1C(=O)Nc1cccc(CN2CCC(CO)CC2)c1	-3.65	23.7	-7.05	-13.3	0.876	-17.8	8.34	30.6	3.19	13	-9.32
O=C(NCc1ccccn1)Nc1cc(C(F)(F)F)c[nH]c1=O	-6.27	5.41	-7.01	23.6	4.74	4.25	4.67	2.58	3.96	18.3	-8.44
CCNC(=O)[C@@H]1C[C@H](NC(=O)c2ccccc2C#N)CN1CCCSC	-6.15	-2.74	-0.485	8.44	0.794	0.399	11.4	-3.71	2.08	18.5	1.18
CC[C@@H](CO)NC(=O)c1coc(COc2ccc(OC)cc2)n1	-3.54	10.8	-5.65	-1.14	-2.05	-0.744	5.58	-2.06	6.45	18.5	-1.77
O=C([C@H]1CN(CCc2ccccc2)C[C@H]2OCC[C@@H]12)N1CCCO1	-5.74	18.7	-7.7	-0.861	6.37	-46.1	11.6	4.24	2.08	15	-7.28
COc1ccc(CN(Cc2cncn2C)CC2CCCO2)c(OC)c1 (stereo not given)	-2.55	17.6	4.23	-4.44	-0.79	0.696	20	17.5	5.38	14.3	-18.5
COc1ccccc1C(=O)N(C)Cc1ncc(C)c(OC)c1C	-0.917	-2.6	2.31	10.5	-1.86	0.21	3.8	5.2	-0.952	-2.35	-15.8
Cc1nnc(N2CC[C@H]3C[C@H](C(=O)N4CCOCC4)O[C@H]3C2)s1	-2.55	0	5.32	2.05	0.0978	-0.955	14.6	-19.4	1.08	5.13	1.53
OCC1CCCN1c1cc(NCc2ccc(Cl)s2)ncn1 (stereo not given)	0.246	8.86	-3.63	-2.18	-1.95	-3.66	24	74.3	4.17	15.2	-15.5
c1ccc2sc(CN3CCOC(Cn4cncn4)C3)nc2c1 (stereo not given)	-1.57	-8.11	-9.39	-1.81	-6.51	0.401	-4.68	42.5	1.48	-6.17	4.42
Cc1oc(C)c(C(=O)NCc2ccccn2)c1C	-0.692	10.5	-8.31	2.54	-12.8	7.28	15.7	14	1.47	7.32	-5.27
Cc1nc(C(=O)N2CCCC(n3cncn3)C2)cs1 (stereo not given)	-1.23	-1.27	3.74	3.18	-0.718	2.8	4.63	-1.7	-38.5	5.06	0.874
COCCOc1ccc(NC(=O)N(C)Cc2ccsc2)cn1	1.05	17.7	-9.72	-8.23	-9.35	2.28	7.94	12.9	2.46	13.9	-6.06
CCCNC(=O)CNc1cc(C#N)ccc1OCC	-6.04	22.8	-6.15	3.16	4.82	-6.46	11.7	11.7	4.43	21.5	-7.89
COCCCN1CCc2cncnc2C1	-2.65	5.06	-237	6.45	9.35	2.66	8.27	-13.7	5.42	8.86	-6.93
C1CC(NCc2nc(C3CC3)no2)CN(Cc2noc(C3CC3)n2)C1 (stereo not given)	-2.33	24.3	-2.39	-3.6	-6.32	-12.4	11.2	27	-0.493	6.17	-4.12
COc1cccc(C(=O)Nc2cc(CC(C)C)nn2C)c1	-4.81	-5.2	-7.56	6.82	6.74	-6.41	3.04	11	4.85	14.6	-5.36
Clc1ccc2oc(C3CCN(Cc4cccnc4)CC3)nc2c1	0.753	13.5	5.18	16.9	5.02	-10.5	15.5	32.2	-0.529	12.2	-6.96
c1csc(-c2nc(CNC3CCc4ncnn4C3)co2)c1 (stereo not given)	-3.96	7.79	-1.01	1.84	-5.24	2.13	4.22	20.4	2.91	9.76	-4.74
COc1ccc(C(=O)Nc2cnn(CC(=O)NC3CCCC3)c2)c(O)c1	-2.21	13.7	-8.3	5.57	3.77	0.798	9.16	-10.3	11.5	25.9	-3.82
